PNC assembly inh – blocks assembly of the perinucleolar compartment | actives 3.1% (n = 140,000) | activity change (PNC), negative = inhibition, % at 10 µM | PC3M PTB-GFP, PNC prevalence imaging, 16 h; hits give low values | AID 2417;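 active = readout at or below -70, meaning at least 70% loss of cells showing the perinucleolar compartment, a nuclear body marking cancer cells; inconclusive = readout between -30 and a set limit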
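Compounds are pinned in duplicate onto adhered PC3M cells stably expressing GFP-tagged PTB and incubated 16 h at 37 C. Cells are then fixed, nuclei stained with Hoechst, and PNC-positive cells counted.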
HPGD block – HPGD (human) dehydrogenase inhibition. purified HPGD, NADH fluorescence kinetic, PGE2 substrate. actives 4.3% (n = 150,000). P15428. Potency, µM, actives largely listed as inhibitors. AID 894
Target sequence (P15428 whole entry, looked up): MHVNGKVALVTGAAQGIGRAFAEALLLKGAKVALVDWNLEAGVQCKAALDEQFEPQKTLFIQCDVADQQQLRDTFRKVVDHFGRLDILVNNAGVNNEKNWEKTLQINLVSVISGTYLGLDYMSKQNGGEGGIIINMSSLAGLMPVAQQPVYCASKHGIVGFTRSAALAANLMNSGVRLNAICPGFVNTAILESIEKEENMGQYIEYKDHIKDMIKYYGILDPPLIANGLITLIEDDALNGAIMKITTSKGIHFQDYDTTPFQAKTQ
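20 nM HPGD preincubated 15 min at room temperature with compound in 50 mM Tris-HCl pH 8, 0.01% Tween 20. Started with 1 mM NAD+ and 30 uM prostaglandin E2; NADH fluorescence (360/450 nm) read 5 times over 30-s intervals, last minus first.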
ALDH1A1 inh – inhibitors of human aldehyde dehydrogenase 1A1; P00352; Purified ALDH1A1, NADH fluorescence, propionaldehyde substrate; Potency, µM (titrated, usually from 75.3 µM), usual class: inhibitors; actives 7.3% (n = 220,000)
Target sequence (P00352 whole entry, looked up): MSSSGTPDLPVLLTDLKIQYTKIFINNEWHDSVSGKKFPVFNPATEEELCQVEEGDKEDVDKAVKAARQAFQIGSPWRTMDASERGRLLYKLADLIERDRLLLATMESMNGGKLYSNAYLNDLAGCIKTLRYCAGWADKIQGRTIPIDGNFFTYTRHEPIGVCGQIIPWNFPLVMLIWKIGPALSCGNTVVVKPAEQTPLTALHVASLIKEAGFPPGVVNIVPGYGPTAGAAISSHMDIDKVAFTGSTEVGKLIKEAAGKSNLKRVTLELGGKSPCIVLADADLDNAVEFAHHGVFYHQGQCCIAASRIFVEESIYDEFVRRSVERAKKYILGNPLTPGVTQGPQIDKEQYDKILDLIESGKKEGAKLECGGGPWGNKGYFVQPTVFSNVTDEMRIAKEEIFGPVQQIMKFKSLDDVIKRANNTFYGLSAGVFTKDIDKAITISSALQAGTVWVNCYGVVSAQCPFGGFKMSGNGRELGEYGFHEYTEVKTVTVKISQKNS
Large screens that a line does not name were inactive. Rows were chosen to be rich in hits. Some 11% of all compounds tested hit in one or more screens of this group. Unless noted, calls follow the shape of the dose curve; as a rule, active = well fitted inhibition curve with a large enough effect (not every such curve was filed as active); inconclusive = small, poorly fitted or top-dose-only effect, or another doubt; inactive = no such curve, though single readings can be large or run the other way.

COc1cc(C(=O)NC(=S)Nc2ccc([N+](=O)[O-])cc2)cc(OC)c1OC	ALDH1A1 inh inconclusive
O=C(Cc1coc(-c2ccc(F)cc2)n1)NC1CCCCC1	HPGD block 17.8µM
CC(C)(C)c1ccc(S(=O)(=O)N2CCSC2)cc1	ALDH1A1 inh inconclusive
COc1c(O)cc2c(-c3ccccc3)cc(=O)oc2c1OC	ALDH1A1 inh inconclusive (no result: PNC assembly inh)
O=C(c1cnccn1)N1CCC2(CC1)CN(Cc1nccs1)C2	none (no result: PNC assembly inh)
CCN1C(=O)/C(=C/c2cnn(CC)c2C)SC1=S	ALDH1A1 inh 2µM
O=C(O)CCCC(=O)Nc1ccc(N2CCCC2)cc1	none
O=C(c1cccc(-c2nnc(-c3ccccc3)o2)c1)N1CCCCC1	PNC assembly inh inconclusive, HPGD block 7.9µM, ALDH1A1 inh inconclusive
CC1Cc2c(-c3ccccc3)nc3c(c2CO1)CN(CCOc1ccccc1)CC3 (centres undefined)	none (no result: PNC assembly inh, HPGD block)
O=C(O)CC1S/C(=N\N=C/c2ccccc2)N(c2ccc(O)cc2)C1=O (centres undefined)	PNC assembly inh inconclusive (no result: HPGD block)
C=CCn1c(SCc2nc(N)nc(N3CCCCC3)n2)nnc1-c1ccco1	HPGD block 15.8µM, ALDH1A1 inh 22.4µM
CC(C)(C)n1nnnc1CN1CCSCC1	ALDH1A1 inh 25.1µM
COc1ccc(-c2ccc(-c3nc4c(c(=O)[nH]c(=O)n4Cc4ccccc4)n3C)o2)c([N+](=O)[O-])c1	HPGD block 28.2µM
C=CCn1c(C)c(C(C)=O)c(N2CCN(c3ccccc3)CC2)nc1=S	ALDH1A1 inh 28.2µM
Cc1ccc2c(C)cc(=S)[nH]c2c1	none (no result: PNC assembly inh, HPGD block)
CC(C)(C)C(=O)Nc1sc2c(c1C#N)CCC2	none (no result: PNC assembly inh, HPGD block)
CN1CCC2(CCN3CCc4c(oc5ccccc45)C3C2)N(C)C1=O (centres undefined)	none (no result: PNC assembly inh)
CC(C)(C)c1cc(CNC2CS(=O)(=O)C[C@@H]2O)cc(C(C)(C)C)c1O (some centres undefined)	ALDH1A1 inh 13µM
O=C(c1cccc(-c2nnc(-c3ccccc3)o2)c1)N1CCCCCC1	PNC assembly inh inconclusive, HPGD block 8.9µM, ALDH1A1 inh inconclusive
CC1(C)CC(=O)C2=C(C1)NC(SCC(N)=O)=C(C#N)C21CCCCC1	ALDH1A1 inh inconclusive
CC(C)Cn1c(N)c(C(=O)CSc2cc(Cl)ccc2Cl)c(=O)n(C)c1=O	none
COC(=O)C1=C(C(=O)OC)[C@@H]2N(C)c3ccc(OC)cc3[C@@]23C[C@@H](C(=O)OC)N(S(=O)(=O)c2ccc4c(c2)OCCN4C)C3=N1	none (no result: PNC assembly inh)
Cc1ccc(S(=O)(=O)N(C)C)cc1NC(=O)CSc1ncc(C(F)(F)F)cc1Cl	PNC assembly inh inconclusive
Cc1ccc(CNC(=O)c2sccc2-n2cccc2)cc1	PNC assembly inh inconclusive, HPGD block 13µM, ALDH1A1 inh inconclusive
Cc1ccc(Cn2ccc(=O)c(OCc3c(Cl)cccc3Cl)c2C)cc1	PNC assembly inh inconclusive
COC(=O)c1ccc(OS(=O)(=O)N(C)C)cc1	none (no result: PNC assembly inh, HPGD block)
CC(C)(C)c1nc2c(Br)cc(Br)cc2c(=O)o1	none
O=C(Nc1ccccc1)N1CC2(CCN(C(=O)c3ccco3)CC2)C1	none (no result: PNC assembly inh)
O=C(/C=N\O)NCCCNCc1ccccc1	PNC assembly inh inconclusive, ALDH1A1 inh 22.4µM
CN(C(=S)Nc1ccccc1)c1ccccc1	none
C=C(C)CNC(=S)Nc1sc2c(c1C(=O)OCC)CC(C)(C)OC2	ALDH1A1 inh 13µM (no result: HPGD block)
CCOC(=O)N1CCN(C(=O)Cc2cccc3ccccc23)CC1	none (no result: PNC assembly inh, HPGD block)
Clc1ccc(CC[C@H](Cn2ccnc2)Sc2c(Cl)cccc2Cl)cc1	ALDH1A1 inh inconclusive (no result: PNC assembly inh)
O=c1c(Cc2ccccc2)c(O)ccn1Cc1ccco1	none (no result: PNC assembly inh, HPGD block)
CC1CN(C2CCN(S(=O)(=O)c3ccccc3)CC2)CC(C)O1 (centres undefined)	ALDH1A1 inh inconclusive
COc1ccc(NC(=O)c2cccnc2N2CCOCC2)cc1	none (no result: PNC assembly inh, HPGD block)
CCOc1cccc(C(=O)NC(=S)Nc2cccc(NC(=O)c3ccccc3Cl)c2)c1	ALDH1A1 inh 1.4µM
COc1ccc(-c2nc(NC(=O)c3cc(C(C)(C)C)nn3C)sc2C)cc1	HPGD block inconclusive, ALDH1A1 inh inconclusive
CCOC(=O)C(=O)Nc1cc([N+](=O)[O-])ccc1C	ALDH1A1 inh inconclusive
CC(C)C(C)NC(=O)CSc1nc2scc(-c3ccco3)c2c(=O)n1-c1ccccc1 (centres undefined)	HPGD block inconclusive, ALDH1A1 inh 7.94µM
O=C(CSc1ccc2ccccc2n1)c1ccc2c(c1)OCO2	PNC assembly inh inconclusive, HPGD block 8.9µM, ALDH1A1 inh inconclusive
COc1ccc(Cc2nnc(NC(=O)c3cccs3)s2)cc1OC	none (no result: PNC assembly inh, HPGD block)
COC(=O)c1c(NC(=S)NC(=O)c2ccco2)sc2c1CCCC2	ALDH1A1 inh inconclusive
Cc1nc(-c2cccc(Br)c2)ccc1C(=O)O	none (no result: PNC assembly inh, HPGD block)
COc1ccccc1/C=C(/CC(=O)NCc1ccc2c(c1)OCO2)c1nc2ccccc2s1	PNC assembly inh inconclusive, ALDH1A1 inh 1.4µM
O=C(COC(=O)CCC(=O)c1cccs1)NC(=O)c1ccc(OC(F)F)cc1	none (no result: PNC assembly inh, HPGD block)
C#CC(C)OC(=O)c1nnc2c3ccccc3n(COC)c2n1 (centres undefined)	none (no result: PNC assembly inh, HPGD block)
O=C(NCc1cccs1)c1csc2c1CCCCC2	HPGD block 22µM, ALDH1A1 inh inconclusive
O=C(CN1C(=O)CC(c2ccccc2)S(=O)(=O)c2ccccc21)N1CCCC1 (centres undefined)	none (no result: PNC assembly inh, HPGD block)
Cc1c(C(=O)N2CC(C)OC(C)C2)sc2nc(-c3ccc(F)cc3)cn12 (centres undefined)	HPGD block 35µM
COC(=O)c1cc2oc(C)cc2n1CC(=O)N1CCCc2ccccc21	ALDH1A1 inh 20µM
Fc1ccccc1N1CCN(C(c2cccs2)c2nnnn2CCc2ccccc2)CC1 (centres undefined)	ALDH1A1 inh inconclusive
COCc1cc(C)nc2sc(C(=O)NCCO)c(-n3cccc3)c12	none (no result: PNC assembly inh, HPGD block)
CCOC(=O)C1CCN(C(=O)COc2ccc(Br)cc2C)CC1	none (no result: PNC assembly inh, HPGD block)
O=Cc1ccc(Cl)c(Cl)c1	ALDH1A1 inh inconclusive (no result: PNC assembly inh)
Cc1ccccc1-n1c(-c2ccoc2C)n[nH]c1=S	none
CCCCCCCCCCCCCc1ccco1	none (no result: PNC assembly inh)
CCN(CC)c1ccc(NC2=C(Cl)C(=O)c3ccccc3C2=O)cc1	PNC assembly inh inconclusive, HPGD block 7.9µM, ALDH1A1 inh 10µM
Cc1ccc(NC(=O)C(NC2CCCc3ccccc32)c2ccccc2)cc1Cl (centres undefined)	ALDH1A1 inh 14µM
COC(=O)c1ccccc1	none (no result: PNC assembly inh)
Cc1ccc(N(CC(=O)O)S(C)(=O)=O)cc1	none (no result: PNC assembly inh, HPGD block)
COC(=O)c1ccc(NC(=O)c2ccccc2)o1	HPGD block 32µM
Cc1ccc(CC2CC(=O)N(c3ccncc3)C2=O)cc1 (centres undefined)	none
Cc1cc(C)cc(N(C(=O)c2cccs2)C2C=CS(=O)(=O)C2)c1 (centres undefined)	none (no result: PNC assembly inh, HPGD block)
CSc1nnnc2ccccc12	none (no result: PNC assembly inh)
O=C(c1ccc(F)cc1)N(C(=O)c1ccc(F)cc1)c1ncccn1	none (no result: PNC assembly inh, HPGD block)
COc1ccc(NC(=O)CSc2nc3ccccc3c(=O)n2CCC(=O)N2CCCCC2)cc1	ALDH1A1 inh 16µM
O=C(Cn1cnc2sc(-c3ccccc3)cc2c1=O)NCc1ccco1	PNC assembly inh -90, HPGD block 16µM, ALDH1A1 inh inconclusive
COc1ccc(-c2onc3ccc(Cl)cc23)cc1	HPGD block inconclusive, ALDH1A1 inh 20µM
Cn1c2ccccc2c2n[nH]c(=O)nc21	none (no result: PNC assembly inh, HPGD block)
CC(C)CO/N=C1/C[C@@H](O)[C@@H](O)[C@@H]2[C@@H]3C(=O)N(Cc4ccccc4)C(=O)[C@H]3CC[C@H]12	none (no result: PNC assembly inh, HPGD block)
O=C1NC(=NCc2ccccc2)S/C1=C\c1ccccc1	HPGD block inconclusive
CCOC(=O)CNC(=O)c1c(C)nn(C)c1Cl	none (no result: PNC assembly inh, HPGD block)
O=C(NC1CC1)c1cc(F)c(F)cc1Cl	HPGD block 22µM

Screening results from PubChem BioAssay.
